We go through 8 compounds from PubChem BioAssay (NCI).

The structures appear in SMILES notation. The panel holds about 83,000 compounds, 20% with a hit somewhere; the sample as a whole holds those more often.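 Results are percent growth after 48 hours of single-concentration exposure. 100 means growth as in untreated cells, lower positive values show inhibition; negative values down to -100 show cell death.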 Unmarked numbers belong to inactive results. Active and inactive are the calls of the source. Rule for the calls: active = growth percent below 10; inactive = the rest.

Among the test systems are HCT-15 colon; HT29 colon; SNB-75 CNS; SNB-19 CNS; U251 CNS; PC-3 prostate; SK-MEL-5 melanoma; UACC-62 melanoma; LOX IMVI melanoma; SK-MEL-28 melanoma; SK-MEL-2 melanoma; EKVX NSCLC; SN12C renal; UO-31 renal; ACHN renal; CAKI-1 renal; CCRF-CEM leukemia; A498 renal; MOLT-4 leukemia; TK-10 renal.
Holding throughout (test): NCI-60 one-dose screen, 48 h (100 = growth as untreated, 0 = no growth, -100 = all killed)
What all share (conditions): 10 µM unless noted

With `COc1ccc2c(c1OC)CO[C@@H]2[C@H]1c2c(cc3c(c2OC)OCO3)CCN1S(=O)(=O)c1cn(C)cn1`, the growth with HCT-15 colon was 13.5%; in the assay with HT29 colon, 16.9%; in the assay on SNB-75 CNS it was 27.7%; in the assay with SNB-19 CNS, 33.2%; with U251 CNS, 9.29% (active); with PC-3 prostate, 24%. Moreover, the growth in the assay on SK-MEL-5 melanoma was 23.4%; with UACC-62 melanoma, 27.6%; with LOX IMVI melanoma, 38%; with SK-MEL-28 melanoma, 55.3%; in the assay with SK-MEL-2 melanoma, 36.3%; with EKVX NSCLC it was 45.6%. The growth in the assay with SN12C renal was 41.1%; in the assay with UO-31 renal it was 46.2%; in the assay on ACHN renal, 36.6%; with CAKI-1 renal it was 31.7%; with CCRF-CEM leukemia, 21.4%.

For the compound `COC(=O)c1nc(-c2ccccc2)oc1S(=O)(=O)Cc1ccccc1`, the growth is 62.2% with HCT-15 colon; 49.4% with HT29 colon; 84.8% in the assay with SNB-75 CNS; 96.2% in the assay with SNB-19 CNS; 94.2% in the assay with U251 CNS; 91.6% in the assay on PC-3 prostate. Moreover, the growth was 93.4% in the assay on SK-MEL-5 melanoma; 91.1% in the assay with UACC-62 melanoma; 61.1% in the assay on LOX IMVI melanoma; 95.5% in the assay on SK-MEL-28 melanoma; 80.2% in the assay on SK-MEL-2 melanoma; 119% in the assay with EKVX NSCLC. Further, the growth in the assay with SN12C renal is 93.5%; in the assay with UO-31 renal, 72.9%; in the assay on ACHN renal, -35% (active); with CAKI-1 renal, 8.14% (active); in the assay with A498 renal, 98.1%; with CCRF-CEM leukemia, -6.08% (active). In the assay with MOLT-4 leukemia, the growth was -9.29% (active).

Consider `COCCn1cc(-c2csc(-c3cn(C)c4ccc(Br)cc34)n2)c2cccnc21`, for which the growth is 12.1% in the assay with HCT-15 colon; 26% in the assay with HT29 colon; 75.6% in the assay with SNB-75 CNS; 78.5% in the assay on SNB-19 CNS; 51.4% in the assay on U251 CNS; 38.1% in the assay with PC-3 prostate. Moreover, the growth in the assay with SK-MEL-5 melanoma is 71%; with UACC-62 melanoma, 70.5%; in the assay with LOX IMVI melanoma, -55.1% (active); with SK-MEL-28 melanoma, 74.9%; in the assay with SK-MEL-2 melanoma it was 65.6%; in the assay on EKVX NSCLC, 58.4%. Moreover, the growth with SN12C renal is 69.1%; in the assay with UO-31 renal, 61.9%; in the assay with ACHN renal, 57.1%; in the assay with CAKI-1 renal, 65%; in the assay with A498 renal, 45.6%; with CCRF-CEM leukemia, 67.4%. In addition, the growth in the assay with MOLT-4 leukemia was 63.4%.

Consider `COc1c(B(O)O)cccc1-c1cc(C)c2c(ccc3[nH]ncc32)n1`, for which the growth in the assay with HCT-15 colon was 95.2%; with HT29 colon it was 88.2%; in the assay with SNB-75 CNS, -29.9% (active); in the assay on SNB-19 CNS, 91.1%; with U251 CNS, 87.8%; with PC-3 prostate, 84.3%. In addition, the growth in the assay with SK-MEL-5 melanoma is 88.9%; in the assay on UACC-62 melanoma it was 98.8%; in the assay with LOX IMVI melanoma, 56.9%; with SK-MEL-28 melanoma, 116%; in the assay on SK-MEL-2 melanoma, 116%; in the assay with EKVX NSCLC, 65.8%. The growth was 60.5% with SN12C renal; 21.6% in the assay on UO-31 renal; 29.2% in the assay on TK-10 renal; 55.7% with ACHN renal; -17.9% (active) in the assay on CAKI-1 renal; 63.3% with CCRF-CEM leukemia. Besides, the growth in the assay with MOLT-4 leukemia was 64.2%.

Turning to `COc1ccc2c(c1)c(-c1nc(-c3c[nH]c4ccncc34)cs1)cn2C`, the growth in the assay on HCT-15 colon is -54.2% (active); in the assay on HT29 colon it was -72.1% (active); in the assay on SNB-75 CNS it was -97.5% (active); in the assay with SNB-19 CNS it was -58.9% (active); in the assay on U251 CNS, -91.9% (active); in the assay on PC-3 prostate, -81.1% (active). Further, the growth in the assay with SK-MEL-5 melanoma is -97.4% (active); in the assay with UACC-62 melanoma, -75.8% (active); in the assay with LOX IMVI melanoma, -93.3% (active); in the assay on SK-MEL-28 melanoma, -95.7% (active); in the assay on SK-MEL-2 melanoma it was -45.2% (active); with EKVX NSCLC, -53.3% (active). The growth with SN12C renal is -72% (active); in the assay on UO-31 renal it was -88% (active); in the assay with ACHN renal it was -96.7% (active); in the assay with CAKI-1 renal it was -86.3% (active); in the assay with A498 renal, 65.7%; in the assay on MOLT-4 leukemia, -42.8% (active).

`O=C(Nc1ccccc1O)c1ccc(CNC(=O)c2sccc2Nc2ccnc(C(F)(F)F)c2)cc1`: the growth is 47.6% with HCT-15 colon; 53% in the assay with HT29 colon; 36.9% in the assay on SNB-75 CNS; 68.9% in the assay with SNB-19 CNS; 40.6% in the assay with U251 CNS; 35.2% in the assay on PC-3 prostate. Also, the growth is 25.1% in the assay with SK-MEL-5 melanoma; 27.7% in the assay on UACC-62 melanoma; 53.6% in the assay on LOX IMVI melanoma; 63.6% in the assay on SK-MEL-28 melanoma; 0.0247% (active) in the assay on SK-MEL-2 melanoma; 59.2% with EKVX NSCLC. Further, the growth in the assay on SN12C renal is 57.8%; in the assay with UO-31 renal, 27.2%; with ACHN renal, 49.3%; in the assay on CAKI-1 renal, 35.2%; in the assay on A498 renal, 6.31% (active); in the assay on CCRF-CEM leukemia it was 10.8%. In addition, the growth in the assay with MOLT-4 leukemia is 12.1%.

In the case of `Nc1n[nH]c2cccc(C#Cc3cccc(NC(=O)c4cc(F)cc(C(F)(F)F)c4)c3)c12`, the growth with HCT-15 colon was 74.4%; in the assay with HT29 colon, 48.3%; in the assay on SNB-75 CNS, 98.6%; in the assay on SNB-19 CNS, 104%; in the assay on U251 CNS it was 93.7%; with PC-3 prostate, 64.1%. Further, the growth in the assay with SK-MEL-5 melanoma was 71.7%; in the assay on UACC-62 melanoma it was 48.1%; in the assay on LOX IMVI melanoma it was 37%; in the assay with SK-MEL-28 melanoma it was 66.8%; with SK-MEL-2 melanoma it was 63.2%; in the assay with EKVX NSCLC it was 92.8%. Besides, the growth with SN12C renal is 53.1%; in the assay with UO-31 renal, 36.8%; in the assay on TK-10 renal, 111%; in the assay with ACHN renal, 64.7%; in the assay with CAKI-1 renal, 104%; in the assay with CCRF-CEM leukemia, 43%. Further, the growth with MOLT-4 leukemia is 48.1%.

Take `COC(=O)/C=C1/SC(=Nc2cccc(OC)c2)N(CCc2c[nH]c3ccc(O)cc23)C1=O`: the growth is 26.4% in the assay on HCT-15 colon; 92% in the assay on HT29 colon; 71% in the assay with SNB-75 CNS; 54.3% with SNB-19 CNS; 45.4% in the assay on U251 CNS; 46% with PC-3 prostate. Further, the growth with SK-MEL-5 melanoma was 63.6%; with UACC-62 melanoma it was 53.4%; with LOX IMVI melanoma, 23.5%; in the assay on SK-MEL-28 melanoma it was 70.9%; with SK-MEL-2 melanoma, 57.6%; in the assay with EKVX NSCLC, 66.9%. Also, the growth in the assay on SN12C renal was 62.3%; with UO-31 renal, 55.7%; with TK-10 renal, 117%; with ACHN renal, 71.8%; in the assay with CAKI-1 renal, 82.2%; with MOLT-4 leukemia it was -1.26% (active).
